A selection: hits, their analogues and other compounds. The true share with any hit is near 3.8%.
Shn3 3UTR inh: Schnurri-3 reporter inhibition in Clone20 osteoblasts; Clone20 osteoblast Shn3 3'UTR firefly luciferase, 24 h; inhibition, % at 12.5 µM; 0.52% of 360,000 active; AID 588674;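 active = mean inhibition of at least 75% with every replicate also reaching 75%; inconclusive = mean inhibition at least 75% but some replicate below; inactive = mean inhibition below 75%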;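 also: 0% = median of neutral control wells and 100% = pilot-screen positive control compound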
Mdm2 MdmX PPI: human Mdm2/MdmX binding inhibition. O15151+Q00987. inhibition, % at 8 µM. SaOS-2 split-luciferase Mdm2/MdmX complementation, luminescence. 3% of 330,000 active;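 active = inhibition of at least 50% at 8 µM in the primary screen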
Target sequence (O15151 whole entry, looked up): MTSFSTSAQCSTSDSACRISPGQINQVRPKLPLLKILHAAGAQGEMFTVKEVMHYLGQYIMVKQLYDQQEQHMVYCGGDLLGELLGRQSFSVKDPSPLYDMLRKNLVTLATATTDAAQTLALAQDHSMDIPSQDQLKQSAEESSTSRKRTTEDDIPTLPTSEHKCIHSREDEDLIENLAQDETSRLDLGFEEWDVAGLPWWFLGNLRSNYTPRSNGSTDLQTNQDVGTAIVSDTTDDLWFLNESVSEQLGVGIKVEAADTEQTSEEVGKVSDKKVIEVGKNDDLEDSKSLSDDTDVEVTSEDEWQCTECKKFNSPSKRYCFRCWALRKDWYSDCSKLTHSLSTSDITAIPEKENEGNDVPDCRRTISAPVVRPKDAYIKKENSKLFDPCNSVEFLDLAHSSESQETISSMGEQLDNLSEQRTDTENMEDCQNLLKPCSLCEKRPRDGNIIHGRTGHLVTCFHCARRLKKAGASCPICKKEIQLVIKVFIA
Target sequence (Q00987 whole entry, looked up): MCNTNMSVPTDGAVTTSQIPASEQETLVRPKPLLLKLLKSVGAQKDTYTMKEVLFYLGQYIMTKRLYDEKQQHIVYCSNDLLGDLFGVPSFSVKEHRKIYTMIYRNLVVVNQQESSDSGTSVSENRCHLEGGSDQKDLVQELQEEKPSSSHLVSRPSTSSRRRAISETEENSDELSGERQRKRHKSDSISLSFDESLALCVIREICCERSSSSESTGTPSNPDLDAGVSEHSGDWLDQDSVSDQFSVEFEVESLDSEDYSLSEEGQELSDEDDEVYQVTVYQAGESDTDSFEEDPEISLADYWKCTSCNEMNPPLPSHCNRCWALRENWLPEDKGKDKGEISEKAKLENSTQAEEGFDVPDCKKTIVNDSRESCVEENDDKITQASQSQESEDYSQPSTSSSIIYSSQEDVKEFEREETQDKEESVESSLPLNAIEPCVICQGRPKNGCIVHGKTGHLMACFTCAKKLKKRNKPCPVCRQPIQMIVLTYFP
697 NFkB inh: lowers PMA/ionomycin-induced NF-kB signal in 697 B cells; 697 B-cell NF-kB luciferase reporter, 16 h; inhibition, % at 4 µM; 0.33% of 330,000 active; in the data active = inhibition above about 35%
Jurkat NFkB inh: lowers PMA/ionomycin-induced NF-kB signal in Jurkat cells; PMA/ionomycin-induced NF-kB luciferase reporter, luminescence; inhibition, % at 4 µM; AID 435003; 0.53% of 330,000 active; in the data active = inhibition above about 50%
Gli-Sufu block: Gli-Sufu pathway antagonism. 0.74% of 340,000 active. inhibition, % at 5 µM. Sufu-KO-LIGHT fibroblasts, Gli luciferase reporter luminescence;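 active = inhibition above about 55%, limit read from the data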;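 also: 0% = DMSO-treated cells and 100% = wells with medium but no cells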
Mdm2 MdmX conf: confirmation of human Mdm2/MdmX interaction inhibitors | shares compounds with Mdm2 MdmX PPI | Mdm2-MdmX binding, luminescent assay | inhibition, % at 8 µM | 55% of 10,000 active; in the data active = inhibition above about 40%
Full FLuc ctr: counter-screen for Mdm2/MdmX inhibitors: full-length luciferase; SaOS-2 full-length luciferase counterscreen, luminescence; 77% of 6,200 active; AID 504607; shares compounds with Mdm2 MdmX PPI; inhibition, % at 8 µM;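 active = mean inhibition at 8 µM reaching about 37%, which flags the compound as non-specific, limit read from the data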;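 also: p53-null SaOS-2 cells with luciferase driven by a doxycycline-inducible promoter; compound on cells about two nights before reading with doxycycline added after day one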
Starred values were filed as active, the others as inactive; ? = inconclusive; . = no result shown.

SMILES | Shn3 3UTR inh | Mdm2 MdmX PPI | 697 NFkB inh | Jurkat NFkB inh | Gli-Sufu block | Mdm2 MdmX conf | Full FLuc ctr
O=C(O)COc1ccccc1/C=N/NC(=O)CSc1nnc(-c2ccc(Cl)cc2)n1C1CCCCC1 | -19 | 15 | 23 | -7 | 2 | . | .
COc1ccc(S(=O)(=O)N(C)C[C@H]2Oc3ncc(Br)cc3C(=O)N([C@@H](C)CO)C[C@@H]2C)cc1 | 14 | . | . | . | . | . | .
COc1ccc(C2CC(=O)N(CC(=O)NCC3CCCO3)c3ccccc3S2)cc1OC (centres undefined) | -30 | 5 | 15 | 5 | -7 | . | .
CC1CCC/C=C/C(=O)c2c(O)cc(O)cc2CC(=O)O1 (centres undefined) | 87* | 100* | -106 | 18 | -2 | 98* | 56*
c1ccc2c(c1)CCc1ccccc1C2=C1CCNCC1 | 34 | 67* | -2 | 4 | 8 | 49* | 73*
COc1ccccc1NS(=O)(=O)c1cc(NC(=O)c2[nH]c(C)c(C(C)=O)c2C)ccc1N1CCOCC1 | -6 | 61* | -4 | 29 | 7 | 30 | .
COc1ccc(-c2csc3ncnc(Sc4nnnn4C)c23)cc1 | 19 | 68* | 16 | 7 | -6 | 46* | 21
COc1cccc(NC(=O)CN(C)C(=O)CSc2ccc3c(c2)OCCO3)c1 | -11 | 21 | 14 | 9 | -10 | . | .
O=C(CSc1nc(-c2cccs2)nc2ccccc12)NC1CCS(=O)(=O)C1 (centres undefined) | -9 | 61* | 21 | -14 | . | 1 | .
O=C(COc1ccccc1)Nc1nc(-c2cccs2)cs1 | -11 | -7 | -27 | 10 | 1 | . | .
CC1Cc2ccccc2N1C(=O)CN1CCN(Cc2ccccc2)CC1 (centres undefined) | 10 | 0 | 8 | -5 | 8 | . | .
CC(C(=O)NC1CCCCC1)N1CCN(S(=O)(=O)c2cccs2)CC1 (centres undefined) | 7 | 18 | 15 | -14 | -17 | . | .
Cc1ccc(Cl)cc1N1CCN(CC(=O)Nc2ccc(CN3CCCCC3)cc2)CC1 | -4 | 69* | -12 | -9 | 9 | 43* | 60*
O=Cc1cccc(Oc2ccc([N+](=O)[O-])cc2[N+](=O)[O-])c1 | 5 | 64* | 5 | -15 | -1 | 32 | .
CC(=O)c1cccc(NC(=O)CNC(=O)c2sc3ccccc3c2Cl)c1 | -11 | 76* | 4 | 1 | -7 | 48* | 55*
Cn1c(=O)c(C#N)c(-c2ccc(F)cc2)c2cc(C(=O)c3cc(Cl)cc(Cl)c3O)cnc21 | 18 | 83* | 5 | 1 | 4 | 87* | 30
COc1cc2cc(-c3ccc(O)cc3O)nc(C)c2cc1OC | 5 | 84* | 34 | -11 | 35 | 53* | 53*
COc1ccc(CCNC(=O)CNS(=O)(=O)c2ccc(Cl)cc2)cc1 | 4 | 36 | 6 | 12 | 2 | . | .
CC(C)c1onc(C(=O)N2CCN(c3ccccc3)CC2)c1[N+](=O)[O-] | 7 | 21 | 17 | 6 | 10 | . | .
CC(=O)c1cccc(NC(=O)c2cc(C(C)C)on2)c1 | -116 | -110 | -85 | -99 | -78 | . | .
Cc1cc(OCC(=O)N2CCN(c3ccccc3)CC2)c2c(C)cc(=O)oc2c1 | -13 | 76* | 2 | 17 | 10 | 7 | .
O=C(Nc1cccnc1)c1ccc([N+](=O)[O-])s1 | 27 | 52* | 3 | 37 | 12 | 25 | .
COC(=O)c1cnn(-c2ccccc2)c1/C=N/NC(=S)Nc1ccc(Cl)cc1 | 6 | 52* | -57 | 2 | -1 | 54* | 54*
O=[N+]([O-])c1cc(CN2CCCC2)c2cccnc2c1O | -27 | . | . | . | 20 | . | .
C[C@H](CO)N1C[C@H](C)[C@@H](CN(C)S(=O)(=O)c2cn(C)cn2)Oc2c(NS(=O)(=O)c3cccs3)cccc2C1=O | -5 | -3 | 0 | -2 | -3 | . | .
SMILES | Shn3 3UTR inh | Mdm2 MdmX PPI | 697 NFkB inh | Jurkat NFkB inh | Gli-Sufu block | Mdm2 MdmX conf | Full FLuc ctr
CC(C#N)Sc1ccc(S(=O)(=O)N2CCCC2)cn1 (centres undefined) | -1 | -15 | 11 | -2 | 0 | . | .
O=C(NCC(c1ccco1)N1CCCCC1)c1cccnc1 (centres undefined) | -4 | 1 | 19 | 4 | -3 | . | .
Cc1cc(C)n(C(=O)Cn2nc(C)c(Cl)c2C)n1 | -70 | -4 | -35 | -9 | 19 | . | .
COc1cc(C=NNc2ccccc2)ccc1OC(=O)c1ccccc1 | -33 | . | . | . | . | . | .
CS(=O)(=O)c1nc(-c2ccco2)cc(C(F)(F)F)n1 | . | 100* | -66 | 29 | . | 100* | 2
CN(C)c1nc2c(N)ncnc2n1C1OC(CO)C(O)C1O (centres undefined) | 5 | . | . | . | -6 | . | .
S=C(Nc1ccccc1)Nc1nc2ccccc2n1CCOc1ccc(Br)cc1 | -9 | 95* | -3 | 6 | -1 | 36 | .
O=C(CCS(=O)(=O)c1ccccc1)Nc1nc(-c2cccs2)cs1 | 8 | 97* | -18 | -13 | -3 | 47* | 51*
Cc1csc(Nc2nc(N)c(C(=O)Nc3cc(Cl)ccc3F)o2)n1 | 1 | 55* | 2 | -28 | 3 | 9 | .
CCc1ccc2c(c1)C(O)(CC(=O)c1cccs1)C(=O)N2 (centres undefined) | -1 | 15 | 9 | 2 | -26 | . | .
COc1ccc([C@H]2CC(=O)C=C(c3cc4ccccc4c4ccccc34)C2)cc1 | 18 | 37 | 6 | 6 | 5 | . | .
CC1=CC(C)(C)N(C(=O)CN2C(=O)c3ccccc3C2=O)c2ccccc21 | -21 | 17 | 10 | 4 | 16 | . | .
COc1ccc(/C(N)=N/OC(=O)Cc2cccs2)cc1OC | -22 | -9 | -31 | -19 | -33 | . | .
S=C1CC2CCCC(C2)N1 (centres undefined) | -2 | . | . | . | -3 | . | .
O=C(CCS(=O)(=O)c1ccc(F)cc1)Nc1nc(-c2ccncc2)cs1 | 24 | 89* | -25 | -20 | 5 | 68* | 34
COc1ccc(OC)c(C(C[N+](=O)[O-])c2c(C)cc3ccccn23)c1 (centres undefined) | 13 | 68* | -9 | 17 | -1 | 49* | 11
O=C(NCCNC(=O)c1cc(OCC(F)(F)F)ccc1OCC(F)(F)F)Nc1cccc(C(F)(F)F)c1 | -4 | 6 | 2 | 2 | 2 | . | .
CCOc1cc([N+](=O)[O-])cc(/C=N/NC(=O)c2c(-c3ccccc3)noc2C)c1O | 0 | 57* | 14 | 1 | 4 | 21 | .
Cc1ccc(C)c(C(=O)c2ccccc2NC(=O)c2ccccn2)c1 | 13 | 57* | -10 | 46 | -5 | 58* | 73*
COc1ccc(C(=O)Nc2ccc(-c3nnn(CC(=O)NCc4ccco4)n3)cc2)cc1 | 21 | 68* | 27 | 2 | 0 | 35 | .
Cc1nn(CC(=O)NCCCN2CCN(Cc3ccccc3)CC2)c(=O)c2cc(-c3ccccc3)nn12 | 55 | 31 | -3 | 4 | 35 | . | .
CC(=O)NC(c1ccccc1)c1nc(-c2ccc(Cl)cc2)cs1 (centres undefined) | 6 | . | . | . | . | . | .

Screens as filed in PubChem BioAssay.
